In all, about 24,000 compounds went through this assay and about 150 (0.62%) were called active. This is one part of a sample in which actives are shown more often than they occur.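 Rule for the calls: active = fluorescence ratio above 2.44, which is 1 plus 3 SD of all ratios; inconclusive = signal too bright to measure linearly, ratio around 10 or more; inactive = fluorescence ratio below 2.44.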

Results on 63 molecules are retold here after PubChem BioAssay AID576 (NMMLSC, 2007).

This assay can be described thus: compound autofluorescence on Jurkat cells, primary screen, artefact control for VLA-4 allosteric ligand project, cell-based, flow cytometry (AID 576).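 Note: green fluorescence of cells measured with 488 nm excitation and 530 nm emission; tested at 10 µM compound in the well.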 The following applies: hits give high values, 1 = vehicle-only cell background. A general note: Flow cytometry measures light scatter and fluorescence of single cells or particles in a stream.
For the molecule `CCC(=O)N1CCc2cc(S(=O)(=O)NC(C(=O)N3CCc4ccccc4C3)C(C)C)ccc21` (stereo not drawn), the fluorescence ratio is 0.97 (inactive).

For the molecule `CCn1c(CSc2ncccn2)nnc1SCC(=O)N1c2ccccc2CC1C` (stereo not drawn), the fluorescence ratio is 1 (inactive). The figure for `Cc1ccccc1CSc1nnc(Cn2c(=O)sc3ccccc32)n1C` is 0.88 (inactive); for `COC(=O)C1=C(C)OC(N)=C(C#N)C1c1cc(OC)ccc1OC` (stereo not drawn) it is 1.05 (inactive); for `O=C(CC1Oc2ccccc2NC1=O)NCCCN1CCN(Cc2ccccc2)CC1` (stereo not drawn) it is 1.05 (inactive). With `COc1ccc(C2/C(=C(/O)c3ccccc3)C(=O)C(=O)N2c2ncccn2)cc1OC` (stereo not drawn) the figure was 0.98 (inactive); with `Cc1c(C(=O)Nc2ccccc2Cl)oc2ccc(S(=O)(=O)N3CCC4(CC3)OCCO4)cc12`, 0.97 (inactive); with `Cc1occc1C(=O)Nc1nnc(C2CCCCC2)s1`, 0.94 (inactive). With `CCCCn1c(CN2CCN(CCO)CC2)nc2ccccc21` the figure was 1.04 (inactive); with `CCOC(=O)c1sc(=S)n2c1[nH]c(=O)c1ccc(C(=O)OC)cc12`, 1.2 (inactive). Regarding `Cc1oc(C)c(C(=O)NCCCC(=O)O)c1C(=O)NCCCC(=O)O`, the fluorescence ratio was 1.08 (inactive).

As to `O=C(Nc1cccnc1)c1ccc2c(c1)OCO2`, the fluorescence ratio is 1.06 (inactive). As for `O=C(Cn1cc2c(n1)CCCCC2)NCCN1CCOCC1`, the fluorescence ratio was 0.97 (inactive). Consider `CCOc1nc(OCC)nc(-n2cc(-c3ccccc3)nn2)n1`, for which the fluorescence ratio was 1.08 (inactive). For the molecule `COc1ccc(C2CC(c3ccc(Cl)cc3Cl)Nc3nc(N)nn32)cc1OC` (stereo not drawn), the fluorescence ratio is 1.06 (inactive). Consider `COc1ccc(CCN(Cc2cc3cccc(C)c3[nH]c2=O)C(=O)N2CCCC2)cc1OC`, for which the fluorescence ratio was 1.08 (inactive). With `Cc1ccc(C)c(N2CCN(C(=O)CCc3nc4ccccc4[nH]3)CC2)c1` the figure was 1.04 (inactive). The figure for `Cc1ccc(CNC(=O)CN2CCN(Cc3ccc(Cl)cc3)C2=O)cc1` is 1.03 (inactive); for `CCOC(=O)c1sc(=S)n(-c2cccc(OC)c2)c1N` it is 1.14 (inactive). With `O=C(c1ccco1)N1CCN(C(=O)C2CC(c3ccc(F)cc3)=NO2)CC1` (stereo not drawn) the figure was 1.01 (inactive); with `CC(C)C[C@H](NC(=O)[C@@H]1O[C@H]1C(=O)O)C(=O)NCCCCN=C(N)N`, 0.97 (inactive); with `N#CCCn1ncc2ccccc21`, 0.9 (inactive). Take `O=c1c2ccccc2[nH]c(=S)n1CCN1CCC(=C(c2ccc(F)cc2)c2ccc(F)cc2)CC1`: the fluorescence ratio was 1.02 (inactive).

For `COCCN1Cc2cccc(C(=O)Nc3ccccc3OC)c2C1=O`, the fluorescence ratio was 1.02 (inactive). The figure for `N#Cc1ccc(COC(=O)Cn2nnc(-c3ccccc3)n2)cc1` is 1.04 (inactive); for `Cc1ccc(NC(=O)NCC(c2cccnc2)N2CCOCC2)cc1` (stereo not drawn) it is 0.96 (inactive). As for `O=C(O)CSCNC(=O)CC12CC3CC(CC(C3)C1)C2`, the fluorescence ratio was 0.77 (inactive).

On to `Cc1noc(C)c1S(=O)(=O)NCCc1ccc(S(N)(=O)=O)cc1`, for which the fluorescence ratio is 1.07 (inactive). The figure for `CSc1ccc(S(=O)(=O)Nc2cccc(F)c2)cc1` is 0.98 (inactive); for `COc1cccc(-c2nc3n(n2)C(c2ccccc2Cl)C(C(N)=O)=C(C)N3)c1` (stereo not drawn) it is 1.01 (inactive); for `CCOC(=O)C1CCN(C(=O)Cc2c(C(=O)O)[nH]c3ccccc23)CC1` it is 1.09 (inactive). For `COc1cccc(Nc2nnc(SCC(=O)N3CC(C)OC(C)C3)s2)c1` (stereo not drawn), the fluorescence ratio was 1.02 (inactive). Consider `C=CCOC(=O)C1=C(C)OC(N)=C(C#N)C1c1ccc(F)cc1` (stereo not drawn), for which the fluorescence ratio is 1.25 (inactive). The figure for `COc1ccc(C2CC(c3ccccc3)Nc3ncnn32)cc1` (stereo not drawn) is 1.19 (inactive); for `O=S(=O)(O)CCN1CCOCC1` it is 1.09 (inactive); for `O=C(c1cnn2ccccc12)N1CCc2ccccc21` it is 0.92 (inactive). Take `CCN1C(=O)/C(=C2/Sc3ccccc3N2CCCS(=O)(=O)O)SC1=S`: the fluorescence ratio is 1 (inactive). The figure for `COc1ccccc1NC1=NC2(CCCC2)N=C(N)N1` is 1.04 (inactive); for `CCN(CC)CCNC(=O)C1c2ccccc2C(=O)N(C)C1c1cn(C)c2ccccc12` (stereo not drawn) it is 1.11 (inactive). With `Cc1nc2c(-c3ccc(F)cc3)c(C)nn2c(C)c1CCC(=O)N1CCN(c2ccccn2)CC1` the figure was 1.23 (inactive); with `CC1=C(C)CC2C(=O)N(c3cccc4ccccc34)C(=O)C2C1` (stereo not drawn), 1.06 (inactive); with `CCOC(=O)CSc1nnc(CNC(=O)c2cccs2)n1-c1ccccc1`, 1.06 (inactive). Consider `CCOC(=O)C1CCN(C(=O)CC2C(=O)N(Cc3ccccc3)C(C)c3nc4ccccc4n32)CC1` (stereo not drawn), for which the fluorescence ratio is 1.02 (inactive). For `CCOc1cc2[nH]c(=O)n(CCC(=O)NCc3ccc(OC)cc3)c(=O)c2cc1OCC`, the fluorescence ratio was 0.94 (inactive).

For the molecule `CCS(=O)(=O)N1CCCC(C(=O)NCc2ccc(C)cc2)C1` (stereo not drawn), the fluorescence ratio is 0.99 (inactive). For the molecule `CCn1c(SCC(=O)Nc2ccccc2F)nc2c(c1=O)SC(C)C2` (stereo not drawn), the fluorescence ratio is 0.98 (inactive). In the case of `CCC(C)NC(=O)C1CCC(=O)N1Cc1ccc(C)cc1` (stereo not drawn), the fluorescence ratio is 0.99 (inactive).

`CC1CSc2nnc(CCc3ccccc3)n21` (stereo not drawn): the fluorescence ratio was 1 (inactive). With `COc1cc(-n2c(C)nc3cc(C(=O)NCc4ccco4)ccc32)cc(OC)c1OC` the figure was 1.05 (inactive). With `CCOc1ccc(-n2c(SC(C)C(=O)OC)nc3c(c2=O)SCC3)cc1` (stereo not drawn) the figure was 1.09 (inactive).

With `Cc1nc(N2CCN(c3ncccn3)CC2)c2oc3ccccc3c2n1`, the fluorescence ratio was 1.15 (inactive). Regarding `COCCn1c(-c2ccc(OC)c(OC)c2)nc2ccccc21`, the fluorescence ratio is 1.05 (inactive). As for `CCOC(=O)CSc1nnc(CNC(=O)c2ccco2)n1-c1ccc(F)cc1`, the fluorescence ratio was 1 (inactive). With `O=C(CCn1c(=O)oc2ccccc21)Nc1ccon1` the figure was 1.03 (inactive); with `CCOC(=O)N1CCC(O)(c2cc(C)c(C)cc2C)CC1`, 0.98 (inactive). Take `Cc1ccc(NC(=O)CCNS(=O)(=O)c2ccc3c(c2)oc(=O)n3C)cc1C`: the fluorescence ratio is 1.08 (inactive). Take `Cc1c(C(=O)N2CC(C)OC(C)C2)sc2nc(-c3ccccc3)cn12` (stereo not drawn): the fluorescence ratio was 1.33 (inactive). With `Cc1ccc2c(c1)N(CCCC(=O)NCc1cccnc1)C(=O)CO2` the figure was 1.05 (inactive); with `COCc1[nH]nc2c1C(C1C=CCCC1)C(C#N)=C(N)O2` (stereo not drawn), 1.09 (inactive).

`CCOc1ccc(N(CC(=O)NCc2ccc(OC)cc2)S(=O)(=O)c2c(C)noc2C)cc1`: the fluorescence ratio is 0.82 (inactive).

Consider `CCOc1ccccc1NC(=O)C1CCN(S(=O)(=O)c2c(C)nn(C)c2C)CC1`, for which the fluorescence ratio is 1.02 (inactive). Take `CCC(C)n1[nH]c(=O)c2c(C)cc(C)nc21` (stereo not drawn): the fluorescence ratio was 1.05 (inactive). With `Cn1nnnc1SCc1cc(=O)[nH]c2ccccc12` the figure was 1.06 (inactive).
